Source: PubChem BioAssay (NCATS)
Inconclusive results are not listed. Calls of active or inactive are those of the source. Unless noted, calls come from the whole dose curve.

Assays:
[1] = qHTS for Inhibitors of the Functional Ribonucleoprotein Complex (vRNP) of Lassa (LASV) Arenavirus: LASV Primary Screen - GLuc reporter signal (AID 1347082; calls by dose curve; tested in HEK293 reporter line; note: nearly all actives have a fitted effect of over 60% in size)
[2] = qHTS for Inhibitors of the Functional Ribonucleoprotein Complex (vRNP) of Lassa (LASV) Arenavirus: Viability assay - alamar blue signal for LASV Primary Screen (AID 1347083; calls by dose curve; tested in HEK293 reporter line; note: nearly all actives have a fitted effect of over 80% in size)
[3] = qHTS for Inhibitors of the Functional Ribonucleoprotein Complex (vRNP) of Lymphocytic Choriomeningitis Arenaviruses (LCMV): Viability assay - alamar blue signal for LCMV Primary Screen (AID 1347085; calls by dose curve; tested in HEK293 reporter line; note: nearly all actives have a fitted effect of over 80% in size)
[4] = molecular target: Nucleoprotein (Lymphocytic choriomeningitis virus (strain Armstrong)) (UniProt P09992); assay: qHTS for Inhibitors of the Functional Ribonucleoprotein Complex (vRNP) of Lymphocytic Choriomeningitis Arenaviruses (LCMV): LCMV Primary Screen - GLuc reporter signal (AID 1347086); note: nearly all actives have a fitted effect of over 70% in size
Sequence of Nucleoprotein (Lymphocytic choriomeningitis virus (strain Armstrong)) (P09992 whole entry, looked up): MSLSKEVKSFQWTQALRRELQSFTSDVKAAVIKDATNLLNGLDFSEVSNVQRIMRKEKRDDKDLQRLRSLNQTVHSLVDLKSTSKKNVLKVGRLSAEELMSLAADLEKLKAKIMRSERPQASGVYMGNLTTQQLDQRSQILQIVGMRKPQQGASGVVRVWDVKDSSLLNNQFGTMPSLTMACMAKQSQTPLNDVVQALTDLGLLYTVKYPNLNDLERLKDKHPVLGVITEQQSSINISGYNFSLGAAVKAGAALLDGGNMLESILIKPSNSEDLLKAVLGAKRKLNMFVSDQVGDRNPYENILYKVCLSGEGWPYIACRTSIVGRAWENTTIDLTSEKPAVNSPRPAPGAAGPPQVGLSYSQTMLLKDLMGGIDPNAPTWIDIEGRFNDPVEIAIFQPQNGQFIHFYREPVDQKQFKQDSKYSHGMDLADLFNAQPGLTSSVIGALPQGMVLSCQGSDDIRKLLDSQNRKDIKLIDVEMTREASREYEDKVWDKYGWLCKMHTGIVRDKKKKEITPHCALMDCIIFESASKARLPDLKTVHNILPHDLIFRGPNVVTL
% is set by controls: 0 for no effect and ±100 for the full control effect.
Note: series mostly up to about 57 µM.

CC(COc1ccccc1)NN (stereo not given)
inactive: Potency [1] | Potency [2] | Potency [3] | Potency [4]

Cc1c(C)c2c(c(C)c1O)CCC(C)(COc1ccc(CC3SC(=O)NC3=O)cc1)O2 (stereo not given)
inactive: Potency [1] | Potency [2] | Potency [3] | Potency [4]

Cc1ccc2ccc(Cl)cc2n1
inactive: Potency [1] | Potency [2] | Potency [3] | Potency [4]

O=S(=O)(O)CCS
inactive: Potency [1] | Potency [2] | Potency [3] | Potency [4]

COc1c2occc2c(OC)c2c(=O)cc(C)oc12
inactive: Potency [1] | Potency [2] | Potency [3] | Potency [4]

NC(N)=NCCN1CCCCCCC1
inactive: activity change, negative = inhibition [1] 1.43% [at 0.757 µM] | activity change, negative = reduced viability [2] 1.98% [at 0.757 µM] | activity change, negative = lower viability [3] 5.22% [at 0.757 µM] | activity change, negative = inhibition [4] -0.256% [at 0.757 µM]

O=C(CS(=O)Cc1ccco1)NC/C=C\COc1cc(CN2CCCCC2)ccn1 (stereo not given)
inactive: Potency [1] | Potency [2] | Potency [3] | Potency [4]

CC(C)NCC(O)c1ccc(NS(C)(=O)=O)cc1 (stereo not given)
inactive: Potency [1] | Potency [2] | Potency [3] | Potency [4]

Clc1ccc2c(c1)Nc1ccccc1S2
inactive: Potency [1] | Potency [2] | Potency [3] | Potency [4]

CCc1oc2ccccc2c1C(=O)c1cc(I)c(O)c(I)c1
inactive: Potency [1] | Potency [2] | Potency [3] | Potency [4]

O=C(O)CCC(=O)O
inactive: Potency [1] | Potency [2] | Potency [3] | Potency [4]

CC(C)C[C@H]1C(=O)N2CCC[C@H]2[C@]2(O)O[C@](NC(=O)[C@@H]3C=C4c5cccc6[nH]c(Br)c(c56)C[C@H]4N(C)C3)(C(C)C)C(=O)N12
inactive: Potency [1] | Potency [2] | Potency [3] | Potency [4]

C[C@@H]1CN(c2c(F)c(F)c3c(=O)c(C(=O)O)cn(C4CC4)c3c2F)C[C@H](C)N1
inactive: Potency [1] | Potency [2] | Potency [3] | Potency [4]

O=C1C(O)=C(O)C(=O)C(O)=C1O
inactive: Potency [1] | Potency [2] | Potency [3] | Potency [4]

Clc1cccc(C(c2ccc3nc[nH]c3c2)n2ccnc2)c1 (stereo not given)
inactive: Potency [1] | Potency [2] | Potency [3] | Potency [4]

Cc1cccc(C)c1NC(=O)CC12CCCN1CCC2
inactive: Potency [1] | Potency [2] | Potency [3] | Potency [4]

O=c1cc[nH]c(=S)[nH]1
inactive: Potency [1] | Potency [2] | Potency [3] | Potency [4]

Oc1ccccc1-c1nnco1
inactive: Potency [1] | Potency [2] | Potency [3] | Potency [4]

COc1ccc(C(=O)NCc2ccc(OCCN(C)C)cc2)cc1OC
inactive: Potency [1] | Potency [2] | Potency [3] | Potency [4]

CC1(COc2ccc(CC3SC(=O)NC3=O)cc2)CCCCC1 (stereo not given)
inactive: Potency [1] | Potency [2] | Potency [3] | Potency [4]

Cc1c(C(=O)O)c(O)cc2c1C(=O)c1c(O)c([C@@H]3O[C@H](CO)[C@@H](O)[C@H](O)[C@H]3O)c(O)c(O)c1C2=O
inactive: Potency [1] | Potency [2] | Potency [3] | Potency [4]

COc1ccccc1N1CCN(CCCCNC(=O)c2ccc(-c3ccc(C(C)=O)cc3)cc2)CC1
inactive: Potency [1] | Potency [2] | Potency [3] | Potency [4]

CC(C)OC(=O)OCOP(=O)(CO[C@H](C)Cn1cnc2c(N)ncnc21)OCOC(=O)OC(C)C
inactive: Potency [1] | Potency [2] | Potency [3] | Potency [4]

CCCCCCCCCCCCOCCO
inactive: Potency [1] | Potency [2] | Potency [3] | Potency [4]

Oc1c(Br)cc(Br)c2cccnc12
inactive: Potency [1] | Potency [2] | Potency [3] | Potency [4]

NCCNCCNCCN
inactive: Potency [1] | Potency [2] | Potency [3] | Potency [4]

C[C@]12C=CC(=O)C=C1CC[C@@H]1[C@@H]2C(=O)C[C@@]2(C)[C@H]1CC[C@]2(O)C(=O)CO
inactive: Potency [1] | Potency [2] | Potency [3] | Potency [4]

OCc1ccc(Cl)cc1Cl
inactive: Potency [1] | Potency [2] | Potency [3] | Potency [4]

O=C(O)/C=C(\CC(=O)O)C(=O)O
inactive: Potency [1] | Potency [2] | Potency [3] | Potency [4]

CCc1cc(C(N)=S)ccn1
inactive: Potency [1] | Potency [2] | Potency [3] | Potency [4]

C#C[C@]1(O)CC[C@H]2[C@@H]3CCc4cc(OC5CCCC5)ccc4[C@H]3CC[C@@]21C
inactive: Potency [1] | Potency [2] | Potency [3] | Potency [4]

NC[C@H]1O[C@H](O[C@H]2[C@H](O[C@@H]3O[C@H](CO)[C@@H](O)[C@H]3O)C(O)[C@H](N)C[C@@H]2N)[C@H](N)[C@@H](O)[C@@H]1O (stereo not given in full)
inactive: activity change, negative = inhibition [1] -1.42% [at 11.5 µM] | activity change, negative = reduced viability [2] -0.396% [at 11.5 µM] | activity change, negative = lower viability [3] -0.301% [at 11.5 µM] | activity change, negative = inhibition [4] 40.8% [at 11.5 µM]

CC(C)(C)NCC(O)c1cc(O)cc(O)c1 (stereo not given)
inactive: Potency [1] | Potency [2] | Potency [3] | Potency [4]

Cc1c(C(=O)NCCO)[n+](=O)c2ccccc2n1[O-]
inactive: Potency [1] | Potency [2] | Potency [3] | Potency [4]

NNC(=O)c1ccncc1
inactive: Potency [1] | Potency [2] | Potency [3] | Potency [4]

CC(=O)CC/C=C(\C)CC/C=C(\C)CC/C=C(\C)CCC=C(C)C
inactive: Potency [1] | Potency [2] | Potency [3] | Potency [4]

O=C(O)c1cc(-c2ccccc2)nc2ccccc12
inactive: Potency [1] | Potency [2] | Potency [3] | Potency [4]

O=c1cc[nH]c(=O)[nH]1
inactive: Potency [1] | Potency [2] | Potency [3] | Potency [4]

O=C(CCCl)NCCc1ccccc1
inactive: Potency [1] | Potency [2] | Potency [3] | Potency [4]

CC(=O)c1ccc(O)c(C(N)=O)c1
inactive: Potency [1] | Potency [2] | Potency [3] | Potency [4]

O=C(O)c1cc(=O)c2ccccc2o1
inactive: Potency [1] | Potency [2] | Potency [3] | Potency [4]

O=C(OOC(=O)c1ccccc1)c1ccccc1
inactive: Potency [1] | Potency [2] | Potency [3] | Potency [4]

COc1cc(C=O)ccc1O
inactive: Potency [1] | Potency [2] | Potency [3] | Potency [4]

CC(=O)Nc1ccc(S(=O)(=O)Nc2cc(C)on2)cc1
inactive: Potency [1] | Potency [2] | Potency [3] | Potency [4]

NC1CCN(c2nc3c(cc2F)c(=O)c(C(=O)O)cn3-c2ccc(F)cc2F)C1 (stereo not given)
inactive: Potency [1] | Potency [2] | Potency [3] | Potency [4]

CC(=O)NS(=O)(=O)c1ccc(N)cc1
inactive: Potency [1] | Potency [2] | Potency [3] | Potency [4]

CCN(Cc1ccncc1)C(=O)C(CO)c1ccccc1 (stereo not given)
inactive: Potency [1] | Potency [2] | Potency [3] | Potency [4]

O=C(NC(Cc1cc(=O)[nH]c2ccccc12)C(=O)O)c1ccc(Cl)cc1 (stereo not given)
inactive: Potency [1] | Potency [2] | Potency [3] | Potency [4]

O=C(O)c1cc(=O)[nH]c(=O)[nH]1
inactive: Potency [1] | Potency [2] | Potency [3] | Potency [4]

COc1ccc(C2CNC(=O)C2)cc1OC1CCCC1 (stereo not given)
inactive: Potency [1] | Potency [2] | Potency [3] | Potency [4]

CCCCCCCCCCCCCCCCO
inactive: Potency [1] | Potency [2] | Potency [3] | Potency [4]

C=CCN1CCc2nc(N)sc2CC1
inactive: Potency [1] | Potency [2] | Potency [3] | Potency [4]

CCN1CCN(C(=O)N[C@@H](C(=O)N[C@@H]2C(=O)N3[C@@H]2SC(C)(C)[C@H]3C(=O)O)c2ccccc2)C(=O)C1=O
inactive: Potency [1] | Potency [2] | Potency [3] | Potency [4]

CSCC[C@H](NC(=O)[C@H](Cc1c[nH]c2ccccc12)NC(=O)CCNC(=O)OC(C)(C)C)C(=O)N[C@@H](CC(=O)O)C(=O)N[C@@H](Cc1ccccc1)C(N)=O
inactive: Potency [1] | Potency [2] | Potency [3] | Potency [4]

CC(=O)Oc1cccc(O)c1
inactive: Potency [1] | Potency [2] | Potency [3] | Potency [4]

CN1CCN(c2c(F)cc3c(=O)c(C(=O)O)cn4c3c2SCC4)CC1
inactive: Potency [1] | Potency [2] | Potency [3] | Potency [4]

CC(=O)Nc1ncc([N+](=O)[O-])s1
inactive: Potency [1] | Potency [2] | Potency [3] | Potency [4]

Cc1[nH]cnc1-c1ccc(Cl)cc1
inactive: Potency [1] | Potency [2] | Potency [3] | Potency [4]

COc1ccc2cccc(CCNC(C)=O)c2c1
inactive: Potency [1] | Potency [2] | Potency [3] | Potency [4]

C[C@](N)(Cc1ccc(O)cc1)C(=O)O
inactive: Potency [1] | Potency [2] | Potency [3] | Potency [4]
